SMARCA2 act = SMARCA2 (BRM) function activators, primary screen, cell-based, luminescence, high throughput. MG213 cells, MMTV-luciferase reporter, dexamethasone, overnight. activation, % at 9.1 µM. hit rate 1% among 370,000; in the data active = activation above about 7.8%
esBAF inh = Bmi1 luciferase reporter increase in mESCs, primary screen, esBAF inhibitor project, mouse ES cells, Bmi1 luciferase knock-in, single point; 24 h; 100% = twice the neutral-well signal; reporter increase, % at 12.5 µM; hit rate 2% among 350,000; in the data active = activation above about 40%; inconclusive = no clear call, values can overlap the other calls;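 note: a rise in the Bmi1 reporter signal indicates esBAF inhibition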
AF4-AF9 inh = inhibitors of AF4 peptide binding to AF9, primary screen, biochemical, AlphaScreen, biotin-AF4 peptide, FLAG-AF9, single point; Protein AF-9 (Homo sapiens), P42568; hit rate 0.47% among 350,000; inhibition, % at 10 µM;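 active = every replicate reaching a set inhibition limit, whatever the replicate mean, cut at about 25% in these data; inconclusive = mean inhibition reaches that limit but some replicates miss it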
Wnt bcat act = Wnt/beta-catenin pathway activators, primary screen, cell-based, plate reader, single point; hit rate 1.2% among 300,000; AID 743398, 2014; Wnt/beta-catenin reporter cell assay, activator; activation, % at 9.35 µM; in the data active = activation above about 30%, passing the limit was not always enough; inconclusive = no clear call, values can overlap the other calls
FGF22 binding = binders of human FGF22 protein, primary screen, FGF22 synaptogenesis inhibitor project, biophysical, thermal shift, single point | Fibroblast growth factor 22 (Homo sapiens), Q9HCT0 | recombinant FGF22 thermal shift, SYPRO orange fluorescence; percent of sucrose octasulfate shift, DMSO zero | activity (Tm shift, normalised), % at 9.99 µM | hit rate 1.5% among 340,000 | AID 651658, 2012;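 active = mean Tm shift, scaled 0 neutral to 100 positive control, at about 1.3% or above, every replicate too, limit read from the data; inconclusive = no clear call, values can overlap the other calls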
Target sequence (Q9HCT0 whole entry, looked up): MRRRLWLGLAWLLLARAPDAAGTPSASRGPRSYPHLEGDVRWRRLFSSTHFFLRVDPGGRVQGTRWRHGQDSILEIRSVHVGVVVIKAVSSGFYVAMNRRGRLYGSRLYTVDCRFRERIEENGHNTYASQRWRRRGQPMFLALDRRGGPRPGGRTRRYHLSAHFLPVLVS
MITF act = activators of MITF-driven TRPM1 promoter reporter, primary screen, cell-based, SK-MEL-5, luciferase, single point; SK-MEL-5 TRPM1-promoter luciferase, 24 h; % of positive control, neutral wells = 0; activation, % at 12.5 µM; hit rate 0.75% among 300,000;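 active = mean activation of at least 80% with every replicate also reaching 80%; inconclusive = mean reaches 80% but some replicate falls short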
A number is an active result; . = inactive; ? = inconclusive; / = no result shown; ! = not active in a repeat. Most compounds without a hit are left out; they make up all but 4.3% or so of the library.

SMILES | SMARCA2 act | esBAF inh | AF4-AF9 inh | Wnt bcat act | FGF22 binding | MITF act
O=C(NCCc1ccccc1)c1cnc2ccccc2n1 | . | . | . | 45 | . | 85
CCOC(=O)c1sc(NC(=O)C2CCC2)cc1C | . | 50.0 | . | 37.1 | 43.3 | .
COc1ccc2cc(C(N)=O)c(=Nc3ccccc3)oc2c1 | . | / | . | ? | . | 102
CCNC(=S)Nc1cc(-c2ccc(Cl)cc2)[nH]n1 | . | / | . | . | . | .
CN1CCN(c2cc(N3CCN(C(=O)c4ccco4)CC3)c3c4c(onc24)-c2ccccc2C3=O)CC1 | / | . | / | / | / | .
O=C(Cc1ccncc1)Nc1ccc2c(c1)[C@H]1C[C@H](CC(=O)N3CCc4ccccc4C3)O[C@H](CO)[C@H]1O2 | / | . | 25 | / | . | /
COc1ccc([Si](C)(C)[C@H]2[C@H](CCO)O[C@@]3(C(=O)N(Cc4cccc(N5CCCCC5=O)c4)c4ccccc43)[C@@H]2C)cc1 | / | / | . | / | . | /
CCOC(=O)c1cnn2c(C)cc(-c3ccccc3)nc12 | 7.9 | / | / | 43 | / | /
COC(=O)C1CCN(C(=O)c2ccc3nccnc3c2)CC1 | . | . | . | . | . | .
O=C(Nc1ccc(Cl)cc1)c1csc(COCCO)n1 | . | 53 | . | . | . | /
C[C@@H]1CN([C@@H](C)CO)C(=O)c2ccccc2-c2ccccc2CO[C@@H]1CN(C)S(=O)(=O)c1ccccc1 | / | . | . | / | . | /
O=C(NCc1cccc(Cl)c1)c1ccc(-c2cccnc2)c2ccoc12 | . | . | . | . | . | /
Cc1ccc(NC(=S)NC2CCCCC2)cc1S(=O)(=O)N(C)C | . | . | . | . | 2.7 | .
O=C(NCCc1ccccc1)c1cccnc1 | . | . | / | 34 | / | .
Cc1noc(C)c1NC(=O)Nc1ccc2c(c1)C(=O)N([C@H](C)CO)C[C@H](C)[C@H](CN(C)Cc1ccccc1)OCCCC[C@@H](C)O2 | / | . | . | / | / | /
O=C(Nc1ccccc1)NC1CCS(=O)(=O)C1 (stereo not drawn) | . | . | / | / | / | .
COc1ccc(-c2csc(NC(=O)c3c(OC)cccc3OC)n2)cc1 | . | . | . | . | . | .
FC(F)(F)c1ccccc1Cc1c(-c2cccc(Cl)c2)nc2ccc(Cl)cn12 | . | 56.2 | . | . | . | /
O=C(O)c1ccc(NC(=S)NC(=O)c2ccc3ccccc3c2)cc1 | . | 41 | . | . | . | .
C[C@@H]1CN([C@@H](C)CO)C(=O)c2cc(NS(=O)(=O)c3ccccc3)ccc2O[C@@H](C)CCCCO[C@H]1CN(C)C(=O)CCCN(C)C | / | . | . | / | . | /
CN1CCc2c(sc(NC(=O)c3ccc4ccccc4c3)c2C(N)=O)C1 | / | . | / | / | / | 120.8
Cc1ccc(-c2nnc(SCC(=O)Nc3ccc(F)cc3F)n2Cc2ccco2)cc1 | . | / | / | / | / | /
CCCCC(=O)N1CCN(c2nc3ccc(OCC)cc3s2)CC1 | . | . | . | . | . | .
CCCCN=C(C)c1c(O)c2ccccc2oc1=O | . | 42 | / | . | / | /
COc1nc(-c2ccccc2)ccc1-c1noc(-c2ccco2)n1 | . | 76.2 | / | / | / | /
SMILES | SMARCA2 act | esBAF inh | AF4-AF9 inh | Wnt bcat act | FGF22 binding | MITF act
C[C@H](CO)N1C[C@H](C)[C@H](CN(C)Cc2ccccc2)Oc2ccc(N(C)C)cc2C1=O | / | . | . | / | . | /
C[C@H](NC(=O)C[C@@H]1CC[C@@H]2[C@H](COC[C@H](O)CN2C(=O)Nc2cccc(Cl)c2)O1)c1ccccc1 | / | . | / | / | . | /
Cc1cc(C)nc(NS(=O)(=O)c2ccc(NC(=O)c3ccc(S(=O)(=O)N(C)C)cc3)cc2)n1 | . | . | . | . | . | /
C[C@H]1CCCCO[C@H](CN(C)C(=O)Nc2ccc(F)cc2)[C@@H](C)CN([C@@H](C)CO)C(=O)c2cc(NC(=O)Nc3ccc4c(c3)OCO4)ccc2O1 | . | 51! | 32! | . | . | /
O=C(N[C@H]1CC[C@@H](CCn2cc(C3(O)CCCC3)nn2)O[C@@H]1CO)C1CCOCC1 | / | . | . | / | . | /
CC(C)(C)c1ccc(NC(=O)C(=O)C2C(=O)Nc3ccccc32)cc1 (stereo not drawn) | . | / | . | . | . | .
O=C(O)C(Cc1ccccc1N(CCO)CCO)N1C(=O)c2ccccc2C1=O (stereo not drawn) | . | . | . | . | . | .
C[C@@H]1CCCCO[C@H](CN(C)Cc2ccc(C(F)(F)F)cc2)[C@@H](C)CN([C@@H](C)CO)C(=O)c2cc(NS(=O)(=O)c3ccc(F)cc3)ccc2O1 | / | . | . | / | . | /
CCCCc1nc2cc(C(=O)N3CCC(OCCOC)CC3)ccc2o1 | . | . | . | . | . | .
CN(C)CCCN(Cc1cc2cc3c(cc2[nH]c1=O)OCO3)C(=S)Nc1cccc(Cl)c1 | . | . | . | . | . | .
O=C(O)c1cc(NN=C2CCN(Cc3ccccc3)CC2)ccc1Cl | . | 51 | . | . | . | .
COc1ccccc1-c1cnc2c(c1)C(=O)N([C@H](C)CO)C[C@@H](C)[C@H](CN(C)C(=O)CN(C)C)O2 | / | . | . | / | . | /
COc1cc(/C=N/NC(=O)c2cc(-c3ccco3)nc3ccccc23)cc(OC)c1O | . | / | . | . | . | .
O=C1CSCN1c1ccc(Cl)c(Cl)c1 | . | . | . | . | 43 | .
COc1ccc(-c2[nH]ncc2CN(C)CC2CCCCO2)cc1F (stereo not drawn) | . | / | . | . | 43 | .
CCCC(=O)Nc1ccc2c(c1)OC[C@H](C)N(Cc1ccc(-c3ccccn3)cc1)C[C@H](C)[C@@H](OC)CN(C)C2=O | / | / | . | / | . | /
Clc1ccc(OCCCN2CCCC2)cc1Cl | 7.8 | / | / | / | / | .
CCCCc1ccc(-c2nc(N)n[nH]2)cc1 | . | . | / | 35 | / | .
CS(=O)(=O)c1cccc(C(=O)Nc2ccc3c(c2)OCCCO3)c1 | . | 58 | . | . | . | 81
CCCC(=O)N1CCC[C@]2(CC[C@H](CCC(=O)OCC)O2)C1 | . | / | / | / | / | /
C/C=C/c1cnc2c(c1)C(=O)N([C@@H](C)CO)C[C@@H](C)[C@@H](CN(C)S(=O)(=O)c1ccccc1)O2 | / | . | . | / | . | /
Nc1c(C(=O)NCc2ccco2)nnn1-c1ccccc1 | . | 49.6 | / | . | / | .
CO[C@H]1CN(C)C(=O)c2cc(NC(=O)c3cc(C)on3)ccc2OC[C@H](C)N(C)C[C@H]1C | / | . | . | / | . | /
CC1CCc2c(sc(/N=C/N(C)C)c2C#N)C1 (stereo not drawn) | . | / | . | 39 | . | .
COc1ccc(-c2ccc3c(c2)C2CC3CCN2Cc2ccc(OC(F)(F)F)cc2)cc1 (stereo not drawn) | . | . | . | . | 43 | .
O=C(Cn1cnc2c(NCc3ccccc3)ncnc21)NCC1CCCO1 (stereo not drawn) | . | . | . | . | . | .
O=C(Nc1ccc2sccc2c1)c1cccc(N2C(=O)CCC2=O)c1 | . | / | . | . | 43 | .
O=C1C(Cl)=C(Nc2ccccc2O)C(=O)N1c1ccccc1 | . | . | / | 55 | / | /
